The source of these data is PubChem BioAssay (NCI).

Structures are written as SMILES. This is part of a sample that, as a whole, favours compounds with a hit. Of some 83,000 tested, about 20% had one in any assay.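 In brief: 96-well plates, 48 h treatment, single concentration, percent growth endpoint.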 Unmarked numbers belong to inactive results. Activity calls are given as the source filed them. The calls were made as follows: active = growth percent below 10; inactive = the rest.

What all share (test): NCI-60 one-dose screen, 48 h (100 = growth as untreated, 0 = no growth, -100 = all killed)
Settings in all cases: 10 µM unless noted

Test [1] concerns NCI-H23 lung.
Test [2] deals with NCI-H226 lung.
The test system of test [3] is NCI-H322M lung.
In test [4] the test system is HOP-62 NSCLC.
Test [5] deals with NCI-H460 lung.
In test [6] the test system is HOP-92 NSCLC.
The subject of test [7] is NCI-H522 lung.
For test [8], the system named is A549/ATCC NSCLC.
The subject of test [9] is 786-0 renal.
Test [10] relates to COLO 205 colon.

In the case of `CCCCOc1ccc(NC(=O)n2nc(NC(C)=O)c3cc(NC(C)=O)ccc32)cc1`, the growth in test [1] is 101%; in test [2] it was 99%; in test [3] it was 99.4%; in [4] it was 108%; in test [5], 102%; in [6], 93%. Moreover, the growth is 91.7% in test [7], 102% in test [8], 93.2% in [9] and 121% in [10].

Take `O=c1ccc2cc3ccccc3cc2[nH]1`: the growth in test [1] is 93.1%; in [2] it was 94%; in [3], 114%; in [4], 95.4%; in [5], 93.8%; in test [6], 84.8%. Further, the growth in [7] was 98.8%; in [8] it was 102%; in [9] it was 103%; in test [10] it was 121%.

With `CNc1cc2nc3cc(NC)c(C)cc3cc2cc1C`, the growth is 13.3% in [1]; 26.4% in [2]; 12.5% in test [3]; 10.7% in [4]; -85.8% (active) in [5]; 11.7% in test [6]. Further, the growth in [7] is -2.17% (active); in test [8], -4.57% (active); in test [9] it was 12.9%; in test [10], -39.1% (active).

As for `CN(C)C(=O)c1cc2cnc(Nc3ccc(-c4csc5c(=O)cc(N6CCNCC6)oc45)cc3)nc2n1C1CCCC1`, the growth in [1] is 0.906% (active); in [2], 16.1%; in [3], 23%; in test [4], 21.4%; in [5] it was 7.5% (active); in [6], 31.3%. In addition, the growth was 46.5% in test [7], 2.05% (active) in test [8], 7.89% (active) in test [9] and 11% in test [10].

Regarding `CC[n+]1ccc2c(c1)C(=O)c1nccc3c1c-2nc1ccccc13`, the growth in test [1] is -27.9% (active); in [2], -67.1% (active); in test [3], -16.3% (active); in test [4], -27.6% (active); in [5], -82.1% (active); in test [6], -11.9% (active). In addition, the growth in test [7] is -38% (active); in test [8] it was -4.31% (active); in [9] it was -14.4% (active); in test [10] it was -23.8% (active).

`CCOC(=O)/C=C/c1ccc(C(=O)OCC)[nH]1`: the growth was 72.3% in [1]; 89% in test [2]; 57.4% in [3]; 76.7% in test [4]; 14.3% in test [5]; 53.8% in test [6]. Moreover, the growth in test [7] is 54.4%; in test [8] it was 40.3%; in test [9], 90.2%; in test [10], 16.2%.

For `O=C1c2cccnc2C(=O)c2c1c(C(=O)OCCN1CCCCC1)c1ccccn21`, the growth in test [1] was -53.2% (active); in test [2], -15.3% (active); in test [3] it was -81.7% (active); in test [4], -34.5% (active); in test [5], -16.7% (active); in test [6] it was 12.5%. Further, the growth was -64.5% (active) in [7], -46.6% (active) in test [8], -45.9% (active) in test [9] and -70.3% (active) in [10].

Turning to `Oc1cc(O)c2c(=S)cc(-c3ccc(Cl)cc3)oc2c1`, the growth is 4.05% (active) in [1]; 73.6% in [2]; 60.4% in test [3]; 46.4% in test [4]; 21% in [5]; -21.9% (active) in [6]. In addition, the growth in [7] was -1.71% (active); in test [8] it was 53.6%; in test [9], 74.6%; in test [10], 85.8%.

As for `Nc1ccc2c(c1)C(=O)NC2=O`, the growth in test [1] is 91.7%; in test [2], 96.2%; in test [3], 108%; in test [4], 93.1%; in test [5], 103%; in [6] it was 151%. In addition, the growth in [7] was 99.3%; in [8], 105%; in test [9], 110%; in test [10], 106%.

Regarding `CSc1ccc(N=C=C(c2ccccc2)c2ccccc2)cc1`, the growth in [1] is 99%; in test [2], 95.7%; in test [3], 107%; in [4], 96.1%; in test [5], 102%; in [6], 85.4%. Further, the growth in [7] was 71.8%; in test [8], 78.4%; in test [9], 95.6%; in test [10] it was 107%.

Take `CCN(CC)c1ccc(CNc2cc(C)nc3ccc(OC)cc23)cc1`: the growth in [1] was 21.2%; in test [2] it was 75.8%; in test [3], -5.55% (active); in [4], 102%; in [5], -39.4% (active); in [6], 20.7%. For the same compound, the growth is 24.6% in [7], 70.2% in test [8], 73.7% in [9] and -75.2% (active) in [10].

For `O=C(NC(Cc1ccccc1)C(=O)CCl)OCc1ccccc1` (stereo not given), the growth in test [1] is 69.4%; in test [2], 54.4%; in [3], 111%; in test [4], 87.1%; in test [5], 69.6%; in test [6], 73%. Also, the growth was 6.56% (active) in [7], 116% in test [8], 79.8% in [9] and 80.2% in test [10].

For the compound `CC/C=C\C[C@H](F)C/C=C1/C(=O)C=C[C@@H]1C/C=C\CCCC(=O)OC`, the growth in test [1] is -12.6% (active); in [2], 25.4%; in [3] it was 45.5%; in test [4], -25.8% (active); in test [5], 1.34% (active); in test [6], 68.9%. Also, the growth in [7] is -26.8% (active); in [8] it was 24.3%; in test [9] it was 5.15% (active); in test [10] it was -28.1% (active).
